Laboratory results as given in PubChem BioAssay AID1159580 (chemical genetic matrix, 2015).
Out of some 5,500 compounds screened, about 2,000 (36%) were called active. About 18% were inconclusive and are not listed. Cut-off read from the data, not from the text of the source: active = normalized growth mostly below about 0.91 (no sharp cut-off); inconclusive = no clear call, values can overlap the other calls; inactive = mostly above about 0.92. Some of the results follow.

Assay: chemical genetic growth profiling, strain panel (AID 1159580);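 note: tested at 20 µM; growth read once vehicle control cultures reached saturation at 30 °C; 1 = growth at the plate median or of vehicle wells; lower values mean less growth of the strain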
Conditions: S. cerevisiae deletion strains, growth OD

Measured: normalized growth

O=C(O)c1cc(=O)c2ccc(Cl)cc2[nH]1
inactive: locus YAL013W, strain DEP1, hits give low values 1.01 | locus YAL021C, strain ccr4, hits give low values 1 | locus YAL026C, strain drs2, hits give low values 1.03 | locus YAL030W, strain snc1, hits give low values 1.01 | locus YAL040C, strain CLN3, hits give low values 1.01 | locus YBL061C, strain skt5, hits give low values 1.02 | locus YBR009C, strain hhf1, hits give low values 1.01 | locus YBR021W, strain FUR4, hits give low values 1.01 | locus YBR023C, strain chs3, hits give low values 1.02 | locus YBR171W, strain sec66, hits give low values 1.03 | locus YBR229C, strain ROT2, hits give low values 1.02 | locus YBR231C, strain swc5, hits give low values 1.02 | locus YBR279W, strain paf1, hits give low values 1.01 | locus YCL011C, strain gbp2, hits give low values 1.02 | locus YCL016C, strain dcc1, hits give low values 1.04 | locus YCL029C, strain bik1, hits give low values 0.998 | locus YCL061C, strain MRC1 (second series), hits give low values 1.01 | locus YCL061C, strain MRC1, hits give low values 1.01 | locus YCL069W, strain vba3, hits give low values 1.01 | locus YCR088W, strain abp1, hits give low values 1.01 | locus YDL005C, strain med2, hits give low values 1.02 | locus YDL035C, strain GPR1, hits give low values 1.02 | locus YDL040C, strain nat1, hits give low values 1.01 | locus YDL074C, strain BRE1, hits give low values 1.06 | locus YDL101C, strain DUN1, hits give low values 1.01 | locus YDL134C, strain PPH21, hits give low values 1.01 | locus YDL185W, strain tfp1, hits give low values 0.988 | locus YDL192W, strain arf1, hits give low values 0.993 | locus YDR001C, strain nth1, hits give low values 1.01 | locus YDR069C, strain doa4, hits give low values 0.999 | locus YDR101C, strain arx1, hits give low values 0.999 | locus YDR137W, strain rgp1, hits give low values 1.01 | locus YDR150W, strain NUM1, hits give low values 1.01 | locus YDR159W, strain sac3, hits give low values 0.998 | locus YDR162C, strain NBP2, hits give low values 1.01 | locus YDR195W, strain ref2 1 | locus YDR297W, strain sur2, hits give low values 1.02 | locus YDR318W, strain mcm21, hits give low values 0.989 | locus YDR334W, strain swr1, hits give low values 1.01 | locus YDR335W, strain msn5, hits give low values 1.03 | locus YDR363W, strain ESC2, hits give low values 1.03 | locus YDR388W, hits give low values 0.999 | locus YDR392W, strain spt3, hits give low values 1.07 | locus YDR502C, strain sam2, hits give low values 1.01 | locus YEL003W, strain gim4, hits give low values 1.02 | locus YEL037C, strain rad23, hits give low values 1.02 | locus YEL061C, strain CIN8 (second series), hits give low values 1.01 | locus YEL061C, strain CIN8, hits give low values 1.01 | locus YER002W, strain NOP16, hits give low values 1.03 | locus YER015W, strain faa2, hits give low values 1.02 | locus YER016W, strain bim1, hits give low values 1.04 | locus YER110C, hits give low values 0.99 | locus YER111C, strain swi4, hits give low values 1.01 | locus YER155C, strain BEM2 (second series), hits give low values 1.02 | locus YER155C, strain BEM2, hits give low values 1.01 | locus YER167W, strain BCK2, hits give low values 0.995 | locus YFR010W, strain ubp6, hits give low values 0.986 | locus YGL078C, strain dbp3, hits give low values 1 | locus YGL086W, strain mad1, hits give low values 1 | locus YGL167C, strain pmr1, hits give low values 1.01 | locus YGL173C, strain kem1, hits give low values 1.02 | locus YGL227W, strain vid30, hits give low values 1.04 | locus YGL240W, strain doc1, hits give low values 1.01 | locus YGL248W, strain PDE1, hits give low values 1.03 | locus YGL253W, strain hxk2, hits give low values 1.02 | locus YGR078C, strain PAC10, hits give low values 1.03 | locus YGR135W, strain pre9, hits give low values 0.976 | locus YGR252W, strain gcn5, hits give low values 0.992 | locus YHR013C, strain ard1, hits give low values 1.04 | locus YHR027C, strain rpn1, hits give low values 0.994 | locus YHR030C, strain SLT2, hits give low values 1.01 | locus YHR079C, strain IRE1 (second series), hits give low values 0.99 | locus YHR094C, strain hxt1, hits give low values 0.992 | locus YHR129C, strain ARP1, hits give low values 1.02 | locus YHR142W, strain chs7, hits give low values 1.04 | locus YHR200W, strain rpn10, hits give low values 0.992 | locus YIL066C, strain RNR3, hits give low values 1.03 | locus YIL073C, strain SPO22, hits give low values 0.979 | locus YIL125W, strain kgd1, hits give low values 0.994 | locus YIR030C, strain dcg1, hits give low values 0.995 | locus YJL092W, strain hpr5, hits give low values 1.02 | locus YJL095W, strain BCK1 (second series), hits give low values 1.03 | locus YJL095W, strain BCK1, hits give low values 1.04 | locus YJL115W, strain asf1, hits give low values 1.01 | locus YJL129C, strain trk1, hits give low values 1.03 | locus YJL134W, strain LCB3, hits give low values 1.01 | locus YJL154C, strain vps35, hits give low values 1.01 | locus YJL164C, strain tpk1, hits give low values 1.01 | locus YJL166W, strain qcr8, hits give low values 1.02 | locus YJL168C, strain set2, hits give low values 0.992 | locus YJL187C, strain SWE1 (second series), hits give low values 1.04 | locus YJL187C, strain SWE1, hits give low values 1.02
